Measured values reported in PubChem BioAssay AID652197 (Broad Institute, 2013).
The campaign covered roughly 340,000 compounds. About 500 (0.15%) were called active.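 Rule for the calls: active = mean replicate inhibition of at least 30%, or all replicates individually reaching that 30% level; inactive = mean below 30% and not every replicate reaching it.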 Many of the other results were omitted from the sample, so actives are more common in it than they were.

Target: Endoplasmic reticulum aminopeptidase 1 (Homo sapiens) (UniProt Q9NZ08)
Sequence (Q9NZ08 whole entry, looked up): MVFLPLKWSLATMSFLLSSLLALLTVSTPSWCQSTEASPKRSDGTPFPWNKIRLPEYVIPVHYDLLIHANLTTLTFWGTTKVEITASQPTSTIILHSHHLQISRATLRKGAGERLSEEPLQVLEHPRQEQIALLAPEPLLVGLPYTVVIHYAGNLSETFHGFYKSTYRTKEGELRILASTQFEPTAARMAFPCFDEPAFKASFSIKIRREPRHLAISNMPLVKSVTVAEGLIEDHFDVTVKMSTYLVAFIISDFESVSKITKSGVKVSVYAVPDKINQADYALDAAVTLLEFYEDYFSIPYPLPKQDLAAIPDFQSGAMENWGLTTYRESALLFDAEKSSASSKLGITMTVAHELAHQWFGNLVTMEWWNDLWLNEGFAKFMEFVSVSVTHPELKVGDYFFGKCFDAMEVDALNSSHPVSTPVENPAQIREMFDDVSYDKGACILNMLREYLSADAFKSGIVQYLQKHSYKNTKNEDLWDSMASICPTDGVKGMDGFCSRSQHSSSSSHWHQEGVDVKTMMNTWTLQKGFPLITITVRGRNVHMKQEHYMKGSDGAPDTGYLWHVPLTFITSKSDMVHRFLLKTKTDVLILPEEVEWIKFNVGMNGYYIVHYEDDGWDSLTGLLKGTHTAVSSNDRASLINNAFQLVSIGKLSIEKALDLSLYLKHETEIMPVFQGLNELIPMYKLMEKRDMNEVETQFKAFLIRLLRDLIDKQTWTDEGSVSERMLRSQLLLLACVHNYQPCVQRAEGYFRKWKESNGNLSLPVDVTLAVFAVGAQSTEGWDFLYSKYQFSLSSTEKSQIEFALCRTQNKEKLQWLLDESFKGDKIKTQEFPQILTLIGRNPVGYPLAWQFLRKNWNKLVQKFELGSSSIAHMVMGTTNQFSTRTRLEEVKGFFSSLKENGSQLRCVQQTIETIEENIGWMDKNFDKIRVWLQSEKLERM
Experiment: human ERAP1 aminopeptidase inhibitors, primary screen, biochemical, single point, plate reader (AID 652197);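 note: 0% = neutral control wells and 100% = L-leucinethiol positive control wells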
Details: recombinant ERAP1, Leu-AMC fluorescence, 60 min; at 10.7 µM; hits give high values

inhibition, active:
COCCNC(=O)Nc1ccc2nc(-c3ccco3)c(-c3ccco3)nc2c1 30.5%
Cc1c(C)c2c(OCC(=O)N[C@@H](C(=O)O)c3ccccc3)cc3c(c2oc1=O)CCC(C)(C)O3 31.7%
Cc1cccn2c(=O)c3cc(C(=O)NCCN4CCOCC4)c(=N)n(Cc4cccnc4)c3nc12 54.5%
COc1cccc2c1C(=O)c1c(O)c3c(c(O)c1C2=O)CC(O)(C(C)=NNC(=O)c1ccc(Cl)c(Cl)c1)CC3OC1CC(N)C(O)C(C)O1 (centres undefined) 42%

inhibition, inactive:
C[C@@H]1CN([C@H](C)CO)C(=O)Cc2cc(NC(=O)CCC(F)(F)F)ccc2O[C@@H]1CN(C)CC1CCCCC1 0.143%
O=C(CCN1CCCCC1)NCC[C@H]1CC[C@@H](NC(=O)C2CCOCC2)[C@H](CO)O1 3.14%
COc1ccc(NC(=O)N2CC(=O)N3[C@H](CO)[C@@H](c4ccc(-c5ccc(C)cc5)cc4)[C@H]3C2)cc1 1.13%
O=C(O)CSc1ccc(S(=O)(=O)N2CCCC2)cn1 0.672%
O=C(Nc1cc(F)ccc1F)N[C@H]1CC[C@@H](CCn2cc(C3CCCC3)nn2)O[C@@H]1CO 0.545%
C[C@@H]1CN([C@H](C)CO)C(=O)c2cc(NS(=O)(=O)c3cn(C)cn3)ccc2O[C@@H](C)CCCCO[C@H]1CN(C)C 11.1%
CO[C@@H]1CN(C)C(=O)c2cc(NC(=O)C3CCOCC3)ccc2OC[C@@H](C)NC[C@@H]1C 1.93%
CCCN1C[C@H](C)[C@@H](OC)CN(C)C(=O)c2ccc(NC(=O)C3CCOCC3)cc2OC[C@@H]1C -1.27%
CNC(=O)C[C@@H]1CC[C@@H]2[C@H](COC[C@@H](O)CN2S(=O)(=O)c2ccccc2Cl)O1 0.052%
COc1ccc2c3c([nH]c2c1)[C@@H](CO)N(S(C)(=O)=O)CC31CN(CC2CC2)C1 -2.67%
CC(C)NC(=O)N(C)C[C@@H]1Oc2ccc(N(C)C)cc2CC(=O)N([C@H](C)CO)C[C@@H]1C 2.87%
CN1CCN(C(=O)C[C@H]2CC[C@@H]3[C@H](COC[C@@H](O)CN3CC3CCCC3)O2)CC1 4.35%
CCCN1C[C@H](C)[C@@H](OC)CN(C)C(=O)c2ccc(NC(=O)c3cnccn3)cc2OC[C@H]1C 4.52%
CN1c2ccc(Br)cc2[C@@H]2[C@@H](CCN2S(=O)(=O)c2ccc(F)cc2)[C@@H]1CO -0.368%
CCC(=O)N1CC2(C1)[C@@H](c1ccc(C3=CCCC3)cc1)[C@@H](CO)N2C(=O)COC -3.58%
Cc1ccc(S(=O)(=O)Nc2ccc3c(c2)C(=O)N([C@H](C)CO)C[C@@H](C)[C@@H](CN(C)S(C)(=O)=O)OCCCC[C@@H](C)O3)cc1 3.3%
O=C(NC1=CC(=O)c2ccccc2C1=O)c1ccccc1 2.97%
COc1ccc(S(=O)(=O)N(C)C[C@@H]2Oc3ccc(NC(=O)C4CC4)cc3CC(=O)N([C@@H](C)CO)C[C@H]2C)cc1 -1.45%
COCCNC(=O)CSc1nc(N)c(NC(=O)c2ccco2)c(=O)[nH]1 -7.96%
Cc1noc(C)c1NC(=O)Nc1ccc2c(c1)C(=O)N([C@H](C)CO)C[C@H](C)[C@@H](CN(C)S(C)(=O)=O)OCCCC[C@H](C)O2 -4.94%
Cc1ccccc1NC(=O)Cc1nc(COC(=O)CNC(=O)c2ccc(Cl)cc2Cl)cs1 -1.49%
CCC(CC)NC(=O)/C=C/c1cccc([N+](=O)[O-])c1 4.03%
COc1ccc(NC(=O)N2CC(=O)N3[C@H](CO)[C@@H](c4ccc(C#CCC5CCCC5)cc4)[C@H]3C2)cc1 -1.79%
Cc1nnc(Sc2nc3c(c(=O)[nH]c(=O)n3C)n2Cc2ccccc2)s1 -0.766%
C[C@@H](NC(=O)C[C@H]1C=C[C@@H](NC(=O)CN2CCOCC2)[C@@H](CO)O1)c1ccccc1 9%
Cc1noc(C)c1S(=O)(=O)Nc1ccc2c(c1)C(=O)N([C@H](C)CO)C[C@H](C)[C@H](CN(C)C(=O)CCC(F)(F)F)OCCCC[C@H](C)O2 0.261%
O=C(Nc1cc(F)ccc1F)N1C[C@H]2[C@@H](c3ccccc31)[C@@H](CO)N2CC1CCCC1 -1.13%
CN1CCN(C(=O)C[C@H]2CC[C@H]3[C@@H](COC[C@H](O)CN3CC3CCCC3)O2)CC1 1.07%
COc1ccc(C(=O)Nc2ccc3c(c2)C(=O)N(C)C[C@@H](OC)[C@H](C)CN(C(C)=O)[C@@H](C)CO3)cc1 2.42%
CNC[C@H]1Oc2cc(-c3ccc(OC)cc3)ccc2S(=O)(=O)N([C@H](C)CO)C[C@@H]1C -1.76%
COc1ccc(CC(=O)NCc2nnc(SCC(=O)Nc3nccs3)n2C)cc1 1.32%
C[C@H]1CN([C@@H](C)CO)C(=O)Cc2cc(NC(=O)c3ccncc3)ccc2O[C@@H]1CN(C)C(=O)Nc1ccccc1 1.04%
CNC(=O)C[C@H]1CC[C@@H]2[C@H](COc3ccc(NC(=O)Nc4ccc(F)c(F)c4)cc3C(=O)N2C)O1 0.113%
CO[C@@H]1CN(C)C(=O)c2ccc(NC(=O)Nc3cc(F)ccc3F)cc2OC[C@@H](C)N(C)C[C@@H]1C 2.65%
O=S(=O)(c1ccc(F)cc1)N1CC[C@@H]2[C@@H](CO)Nc3ccc(-c4ccccc4F)cc3[C@@H]21 1%
CCC(=O)N(CCc1ccccc1)Cc1cc2cc(C)ccc2[nH]c1=O -2.61%
CC(=O)NC[C@H]1[C@@H](c2ccc(C#CC(C)C)cc2)[C@@H](CO)N1Cc1ccccn1 3.95%
Cc1noc(C)c1S(=O)(=O)Nc1cccc2c1O[C@@H](CN(C)S(=O)(=O)c1cn(C)cn1)[C@@H](C)CN([C@H](C)CO)C2=O 1.15%
COc1ccc(NC(=O)N(C)C[C@@H]2OCCCC[C@@H](C)Oc3ccc(NS(C)(=O)=O)cc3C(=O)N([C@@H](C)CO)C[C@H]2C)cc1 4.38%
O=C(O)C[C@@H]1C[C@@H]2c3cc(NC(=O)NC4CCCC4)ccc3O[C@@H]2[C@H](CO)O1 0.604%
